SARS PLP yeast: qHTS of Yeast-based Assay for SARS-CoV PLP. S. cerevisiae expressing SARS-CoV PLpro, growth rescue. Potency, µM (series often up to 32.9 µM), without a hit: at the top dose activity, positive = growth rescue, hits mostly activators. 330,000 tested, 0.19% active. AID 485353, 2010; also: potency is read from the fitted curve at half-maximal effect; 0% is about no effect; nearly all actives have a fitted effect of over 55% in size
Pf growth 96h: Primary qHTS for delayed death inhibitors of the malarial parasite plastid, 96 hour incubation. P. falciparum luciferase reporter growth, 96 h. Potency, µM (series often up to 28.7 µM), without a hit: at the top dose activity change, negative = inhibition, hits mostly inhibitors. 320,000 tested, 6.9% active; active = well fitted inhibition curve with a large enough effect; inconclusive = small, poorly fitted or top-dose-only effect, or another doubt; inactive = no such curve, though single readings can be large or run the other way; also: potency is read from the fitted curve at half-maximal effect; % is scaled to controls: 0 for no effect and ±100 for the full control effect
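Luminescence readout: decreased luciferase signal marks inhibited growth of reporter-expressing P. falciparum in infected red cells (2% hematocrit, 0.05% parasitemia final), exposed to compound two generations (96 h, 37 C, 5% CO2).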
Pf growth 48h: Primary qHTS for delayed death inhibitors of the malarial parasite plastid, 48 hour incubation. AID 504832, 2011. 310,000 tested, 5.9% active. Potency, µM (highest dose often 28.7 µM), for the others: at the highest dose activity change, negative = inhibition, most hits filed as inhibitors. P. falciparum luciferase growth in erythrocytes, 48 h; active = well fitted inhibition curve with a large enough effect; inconclusive = small, poorly fitted or top-dose-only effect, or another doubt; inactive = no such curve, though single readings can be large or run the other way; also: potency is read from the fitted curve at half-maximal effect; % is scaled to controls: 0 for no effect and ±100 for the full control effect
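Luciferase-expressing parasites in RBCs, 2% Hct / 0.1% parasitemia final; RPMI 1640 + 0.5% Albumax; 37 C, 5% CO2, one generation; luminescence read-out, lower signal = inhibition.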
NS1 function inh: qHTS Assay for Inhibitors of Influenza NS1 Protein Function | Potency, µM (doses to about 46.1 µM), for the others: at the top dose activity, positive = more growth | 270,000 tested, 0.4% active | AID 2326, 2010; also: potency is read from the fitted curve at half-maximal effect; actives are rising curves; nearly all actives have a fitted effect of over 50% in size
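Read-out: OD600 growth recovery of NS1-expressing budding yeast. Cells grown overnight at 30C in -URA glucose medium, washed, resuspended and diluted 1:100 in 2% galactose assay medium, pH 6.0. Same strain lacking NS1 served as positive control.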
Flu NS1 inh: Assay for Inhibitors of Influenza NS1 Protein Function: Hit Validation; influenza NS1 function cell assay, 15-point titration; shares compounds with NS1 function inh; 1,400 tested, under 10 active; activity change, negative = inhibition, % at 32.9 µM; AID 492980, 2010; also: 0% is about no effect
PR8 titer: Assay for Inhibitors of Influenza NS1 Protein Function: Influenza virus replication assay in MDCK cells infected with virus A/PR/8/34; shares compounds with NS1 function inh; MDCK infected influenza A/PR/8/34, virus titer TCID50; stronger effect = lower value; virus titer (log TCID50), log10 TCID50 at 5 µM; 95 tested, 30% active; call rule not given here
* = called active by the depositor; ? = inconclusive; nt = no result given. Only some compounds are listed: those with a hit (about 10% of all), similar ones and a draw of the others. Unless noted, calls follow the shape of the full dose curve.

SMILES	SARS PLP yeast	Pf growth 96h	Pf growth 48h	NS1 function inh	Flu NS1 inh	others
COc1ccc(CNC(=O)CCc2c(C)nc3ncnn3c2C)cc1	6%	?	-28%	5µM*	0
CN(c1ccc(C(=O)N2CCCCC2)cc1)S(C)(=O)=O	8%	44%	7%	14µM*	5
O=C(CNC(=O)c1ccc2c(c1)OCO2)N/N=C/c1cc(Br)ccc1O	0%	30%	12%	9%	nt
COc1ccccc1-n1c(SCC(=O)NC(C)(C)C)nc(O)cc1=O	5%	35%	2.3µM*	8.9µM*	36	PR8 titer=7.7
CC(Oc1ccc2ccc(=O)oc2c1)C(=O)NCCN1CCOCC1 (configuration not stated)	-1%	28%	3%	5%	nt
CC1CCC2(CC1)NC(=O)N(Cc1nc(-c3ccccc3)no1)C2=O (configuration not stated)	-1%	nt	6%	8.9µM*	-1	PR8 titer=8.5
CCN1CCN(c2ccc(NC(=O)COc3ccc(Cl)cc3C)cc2)CC1	1%	nt	nt	nt	nt
Cc1ccc(NC(=O)CCc2nc3ccccc3[nH]2)cc1C	-3%	-7%	4%	-3%	nt
CC1C(=O)N(c2ccc(S(=O)(=O)N(C)C)cc2)C1(/C=C/c1ccccc1)C(=O)NC1CCCC1 (configuration not stated)	-8%	51%	9.3µM*	8.9µM*	18
C[C@]12c3[nH]c4ccccc4c3CCN1C(=O)C(CC(=O)NCCCn1ccnc1)C[C@@H]2C(=O)N1CCCCC1 (some centres not stated)	0%	nt	nt	nt	nt
CNC(=S)N1N=C(c2ccc(Br)cc2)CC1c1ccc(OC)cc1 (configuration not stated)	0%	10µM*	-27%	22µM*	-32
COc1cc(NC(=O)N[C@@H](Cc2ccccc2)C(=O)O)cc(OC)c1	-2%	?	3%	?	18
N/N=c1\sc2ccccc2n1-c1ccccc1	-10%	4%	6%	11µM*	25	PR8 titer=8
Cc1nc2nc(SCC(=O)NCCCN3CCCCC3)nn2c(C)c1Cc1ccccc1	-7%	-18%	?	-1%	nt
Cc1cc(C)cc(NS(=O)(=O)c2ccc(NC(=S)NC(=O)c3cccs3)cc2)c1	3%	30%	?	13µM*	-33
COc1cccc(/C=N/n2c(C)nc3ccccc32)c1OC	-8%	38%	2%	-54%	nt
COc1ccccc1NC(=O)[C@@H]1CCCN1S(=O)(=O)c1ccc(Cl)cc1	-13%	nt	nt	nt	nt
Cc1ccc(NC2CC(C)NC(=S)N2)cc1 (configuration not stated)	1%	13%	4%	7%	nt
CCOc1ccc(CCN2C(=O)c3ccc(C(=O)O)cc3C2=O)cc1OCC	-2%	62%	1%	-2%	nt
CCOC(=O)NC(Nc1sc2c(c1C(=O)OC)CCN(C)C2)(C(F)(F)F)C(F)(F)F	-2%	6.6µM*	?	5%	nt
C/C(=N\Nc1ccccc1C(=O)O)c1ccncc1	1%	152%	114%	15%	nt
CC(C)CCN(C(=O)CCCSc1nc2ccccc2[nH]1)c1c(N)n(Cc2ccccc2)c(=O)[nH]c1=O	5%	?	?	nt	nt
COc1ccc(NC(=O)CSc2nnc(-c3cccs3)n2-c2ccccc2)cc1	0%	-3%	?	2.8µM*	12
COc1ccc(C(C)=O)cc1COc1cccnc1[N+](=O)[O-]	0%	1%	-5%	?	-6
O=C(COC(=O)CSc1ccc(F)cc1)NNC(=O)c1ccc([N+](=O)[O-])cc1	2%	28%	3%	nt	nt
SMILES	SARS PLP yeast	Pf growth 96h	Pf growth 48h	NS1 function inh	Flu NS1 inh	others
CN1CCN(CN2C(=O)C3C4C=CC(C3C2=O)C2C3C(=O)N(CN5CCN(C)CC5)C(=O)C3C42)CC1 (configuration not stated)	nt	nt	nt	-13%	nt
Cc1cc(C)n(S(=O)(=O)c2cc(C(=O)O)c(Cl)cc2Cl)n1	10%	nt	0%	?	10
CCOC(=O)N1CCC(N2C(=O)c3ccccc3C2Nc2cc(OC)c(OC)c(OC)c2)CC1 (configuration not stated)	-3%	?	?	-2%	nt
O=C(Cc1cccs1)Nc1cc(S(=O)(=O)N2CCCCC2)ccc1Cl	1%	?	?	nt	nt
CCOC(=O)c1cnc2c(C)cccc2c1Nc1cccc(C(=O)O)c1	-1%	21%	-7%	0%	nt
Cc1nn(C)c(C)c1CCC(=O)N1CCCC(N2CCN(c3ccc(F)cc3)CC2)C1 (configuration not stated)	2%	42%	?	?	-9
COC(=O)c1cc(NC(=O)c2c(F)c(F)c(F)c(F)c2F)cc(C(=O)OC)c1	?	?	5%	-24%	nt
COc1ccc(Nc2nc(NCc3ccco3)nc(N/N=C/c3ccc(O)cc3)n2)cc1	-26%	16%	?	11µM*	?
CCc1ccc(-c2cc(C)no2)cc1S(=O)(=O)N1CCN(c2ccc(OC)cc2)CC1	0%	0%	?	26%	nt
CCO[C@H]1OC(C(=O)N2CCN(Cc3ccc4c(c3)OCO4)CC2)=C[C@@H](C)[C@@H]1CCCO	-1%	3%	-1%	0%	nt
O=C(/C=C/c1ccc(Br)cc1)c1ccc(NC2=NCCCS2)cc1	-10%	?	?	?	?
COc1ccc(CN(C)C(=O)c2cnc(OC)cc2C(F)(F)F)c(OC)c1	0%	-16%	?	5%	nt
Cc1nc2sccn2c1-c1csc(NCc2ccccc2)n1	-1%	74%	13µM*	?	-29
COc1cccc(C2CC(c3ccc(Cl)cc3)Nc3nc(N)nn32)c1 (configuration not stated)	22%	63%	39%	7.1µM*	-11
COc1ccc(C2N(c3ccc(F)cc3)C(=O)C3CCCN32)cc1 (configuration not stated)	5%	-29%	nt	1.1µM*	3
CC(C)Sc1nnc([C@@H](N)Cc2ccccc2)o1	10%	88%	51%	?	-3
O=C(NCc1cccs1)C1CCCN1C(=O)Nc1ccccc1Cl (configuration not stated)	0%	-16%	32%	?	4	PR8 titer=8.5
CCOC(=O)C1CCN(C(=O)CS(=O)Cc2nc(-c3ccc(C)cc3)oc2C)CC1 (configuration not stated)	10%	34%	nt	11µM*	0	PR8 titer=8
COc1ccc(NC(=O)c2ccc3ccccc3c2)cc1	1%	?	287%	5%	nt
CCN(c1cccc(C)c1)S(=O)(=O)c1cc2c3c(c1)CCN3C(=O)CC2	-1%	?	?	nt	nt
O=C(CSc1nc2ccccc2c2nc3ccccc3n12)NCc1ccco1	5%	7%	9.3µM*	2.8µM*	33
COc1ccc(CC(=O)Nc2nc3ccccc3[nH]2)cc1	-1%	-3%	?	10%	nt

Bioassay records: PubChem, National Center for Advancing Translational Sciences (NCATS)
